In the first assay the target is PPIA (UniProt P62937). The experiment in a line: cross-linking mass spectrometry. The following applies: DSSO, in cells.
Chain of PPIA (P62937 whole entry): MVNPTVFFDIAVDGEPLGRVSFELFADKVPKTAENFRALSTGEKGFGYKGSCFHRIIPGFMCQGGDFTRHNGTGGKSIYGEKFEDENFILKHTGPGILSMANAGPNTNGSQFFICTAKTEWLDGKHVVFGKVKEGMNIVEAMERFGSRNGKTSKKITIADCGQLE
Chain of YWHAQ, P27348 (P27348 whole entry): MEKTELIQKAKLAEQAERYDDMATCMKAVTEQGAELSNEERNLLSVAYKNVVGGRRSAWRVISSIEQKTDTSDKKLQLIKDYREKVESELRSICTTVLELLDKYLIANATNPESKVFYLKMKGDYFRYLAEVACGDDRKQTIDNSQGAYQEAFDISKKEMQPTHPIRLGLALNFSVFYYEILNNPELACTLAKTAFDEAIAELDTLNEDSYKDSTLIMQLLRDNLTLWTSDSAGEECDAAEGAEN
Chain of ENO1, P06733 (P06733 whole entry): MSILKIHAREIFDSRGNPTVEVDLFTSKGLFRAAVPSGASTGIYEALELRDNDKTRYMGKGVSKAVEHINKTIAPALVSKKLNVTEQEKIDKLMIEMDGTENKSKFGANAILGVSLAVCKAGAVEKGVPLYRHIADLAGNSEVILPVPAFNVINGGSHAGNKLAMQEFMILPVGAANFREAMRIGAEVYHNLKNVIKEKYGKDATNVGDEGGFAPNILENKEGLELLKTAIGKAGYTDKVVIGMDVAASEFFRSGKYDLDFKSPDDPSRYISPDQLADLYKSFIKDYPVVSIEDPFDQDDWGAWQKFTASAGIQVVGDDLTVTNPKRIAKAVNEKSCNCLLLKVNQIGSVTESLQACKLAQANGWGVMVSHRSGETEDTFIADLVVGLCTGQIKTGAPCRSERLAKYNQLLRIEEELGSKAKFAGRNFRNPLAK
Chain of YWHAB, P31946 (P31946 whole entry): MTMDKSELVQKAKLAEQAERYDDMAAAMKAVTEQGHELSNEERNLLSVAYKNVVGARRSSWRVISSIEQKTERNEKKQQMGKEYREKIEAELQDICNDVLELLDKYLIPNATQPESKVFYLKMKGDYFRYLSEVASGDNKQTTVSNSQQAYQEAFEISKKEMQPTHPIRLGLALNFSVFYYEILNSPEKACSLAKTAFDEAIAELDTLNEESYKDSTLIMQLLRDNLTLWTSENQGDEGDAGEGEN
Chain of GAPDH, P04406 (P04406 whole entry): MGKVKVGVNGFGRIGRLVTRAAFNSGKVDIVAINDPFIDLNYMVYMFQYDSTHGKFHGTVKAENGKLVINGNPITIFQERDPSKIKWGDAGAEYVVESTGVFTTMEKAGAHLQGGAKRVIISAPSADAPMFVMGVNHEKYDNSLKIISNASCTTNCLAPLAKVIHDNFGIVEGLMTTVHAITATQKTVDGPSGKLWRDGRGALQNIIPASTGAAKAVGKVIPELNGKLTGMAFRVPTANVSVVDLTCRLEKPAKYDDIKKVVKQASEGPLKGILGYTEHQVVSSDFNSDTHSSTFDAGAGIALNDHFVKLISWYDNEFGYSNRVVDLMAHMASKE
Take ENO1, P06733: the cross-linked residues entry was “K256 - K82”.

For VIM, P08670, the cross-linked residues result is recorded as “K445 - K76”.

As to GAPDH, P04406, the cross-linked residues result was “K251 - K76”.

The target of the next assay is RRBP1 (UniProt Q9P2E9). The experiment in a line: cross-linking mass spectrometry. The following applies: DSSO, in cells.
In the case of RPL11, P62913, the cross-linked residues result is reported as “K67 - K270”.

As to RPL31, P62899, the cross-linked residues result is given as “K91 - K261”.

As to RPL10A, P62906, the cross-linked residues result is reported as “K130 - K261”.

Turning to LRRC59, Q96AG4, the cross-linked residues entry is reported as “K180 - K261”.

Take SEC61B, P60468: the cross-linked residues result was “K20 - K261”.

A further assay concerns the target YWHAZ (UniProt P63104). The assay is described as follows: cross-linking mass spectrometry. Particulars: DSSO, in cells.
Take YWHAB, P31946: the cross-linked residues entry is “K11 - K85”.

On to YWHAQ, P27348, for which the cross-linked residues entry was “K9 - K85”.

With S100A6, P06703, the cross-linked residues entry is reported as “K26 - K157”.

(Values after publication PMC12280212.)
